An excerpt weighted towards active compounds, which were near 9.2% of everything screened.
OTUD3 inh: inhibitors of human OTUD3 deubiquitinase; Q5T2D3; purified OTUD3, Ub-rhodamine fluorescence, 2 h; inhibition, % at 25 µM; 0.7% of 47,000 active
USP17 inh: human USP17-like deubiquitinase inhibition. purified USP17, Ub-rhodamine cleavage fluorescence, 3 h. AID 1645855. 6.5% of 47,000 active. A8MUK1. inhibition, % at 50 µM
USP7 block: inhibitors of human USP7 deubiquitinase; Q93009; purified USP7, Ub-rhodamine cleavage fluorescence; inhibition, % at 20 µM; 0.3% of 47,000 active; AID 1645854
Target sequence (Q93009 whole entry, looked up): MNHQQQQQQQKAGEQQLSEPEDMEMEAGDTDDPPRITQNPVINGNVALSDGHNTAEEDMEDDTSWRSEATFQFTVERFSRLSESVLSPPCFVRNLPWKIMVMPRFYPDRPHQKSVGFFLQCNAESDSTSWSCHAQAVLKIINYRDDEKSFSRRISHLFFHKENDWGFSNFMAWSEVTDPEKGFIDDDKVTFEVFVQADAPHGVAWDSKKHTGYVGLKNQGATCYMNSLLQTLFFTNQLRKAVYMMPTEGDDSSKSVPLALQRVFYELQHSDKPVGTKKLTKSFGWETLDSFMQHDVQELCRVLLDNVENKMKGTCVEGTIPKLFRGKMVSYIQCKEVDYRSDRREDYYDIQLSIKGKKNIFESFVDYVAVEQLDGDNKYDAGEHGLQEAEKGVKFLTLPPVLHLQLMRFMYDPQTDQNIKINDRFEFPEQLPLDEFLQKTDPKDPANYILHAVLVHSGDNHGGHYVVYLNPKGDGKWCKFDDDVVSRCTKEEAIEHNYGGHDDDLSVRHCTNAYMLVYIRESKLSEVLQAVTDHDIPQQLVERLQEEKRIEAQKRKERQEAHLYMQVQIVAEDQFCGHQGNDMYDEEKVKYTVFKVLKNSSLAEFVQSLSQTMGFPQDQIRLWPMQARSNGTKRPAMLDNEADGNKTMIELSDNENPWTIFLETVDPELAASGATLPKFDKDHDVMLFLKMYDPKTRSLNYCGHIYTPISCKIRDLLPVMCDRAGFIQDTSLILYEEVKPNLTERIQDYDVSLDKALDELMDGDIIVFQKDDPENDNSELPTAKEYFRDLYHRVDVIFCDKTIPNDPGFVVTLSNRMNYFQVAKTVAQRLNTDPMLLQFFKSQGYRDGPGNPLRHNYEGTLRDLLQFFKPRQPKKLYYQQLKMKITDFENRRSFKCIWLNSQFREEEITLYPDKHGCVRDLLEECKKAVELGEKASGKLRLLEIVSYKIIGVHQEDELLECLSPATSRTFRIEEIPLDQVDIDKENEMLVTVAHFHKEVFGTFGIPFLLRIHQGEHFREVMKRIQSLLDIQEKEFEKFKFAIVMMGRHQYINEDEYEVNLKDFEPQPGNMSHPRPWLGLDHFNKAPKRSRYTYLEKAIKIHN
UCHL1 block: blocks human UCHL1 ubiquitin-rhodamine cleavage. P09936. purified UCHL1, Ub-rhodamine cleavage fluorescence. inhibition, % at 20 µM. 0.2% of 47,000 active
USP8 inh: blocks human USP8 ubiquitin-rhodamine cleavage | P40818 | purified USP8, Ub-rhodamine cleavage fluorescence, 30 min | inhibition, % at 20 µM | 4.2% of 47,000 active | AID 1645853
USP10 block: blocks human USP10 ubiquitin-rhodamine cleavage | AID 1645856 | inhibition, % at 20 µM | purified USP10, Ub-rhodamine fluorescence, 60 min | 1.1% of 47,000 active | Q14694
Starred values were filed as active, the others as inactive; . = no result shown. Cut-off read from the data, not from the text of the source: active = inhibition above about 30%; inactive = the rest.

SMILES | OTUD3 inh | USP17 inh | USP7 block | UCHL1 block | USP8 inh | USP10 block
CCn1cc(CN2CCc3nc4cc(-c5ccoc5C)[nH]n4c(=O)c3C2)cn1 | -36 | -70 | -7 | -7 | -228 | -7
CC(=O)c1ccc(N2CCN(C(=O)c3cc(Cl)c4c(c3)OCCO4)CC2)cc1 | -10 | 64* | 0 | 1 | -2 | -2
O=C(c1ccc(F)cc1)[C@@H]1[C@H](C(=O)OC(c2ccccc2)c2ccccc2)N2c3ccccc3C=CC2[C@@]12C(=O)Nc1ccccc12 (some centres not stated) | -123 | -33 | -34 | -29 | -13 | -9
O=C(Cn1cc(S(=O)(=O)Cc2ccccc2)c2ccccc21)Nc1ccccc1 | -5 | 22 | 0 | -8 | 34* | -5
CNc1nc(C2CCN(S(=O)(=O)c3ccc(F)c(C)c3)C2)nc2c1CCN(C(C)=O)C2 (configuration not stated) | 12 | 9 | 2 | 0 | 15 | -3
CC(C)(C)c1nnc(CN2CCCC2c2noc(C3CC3)n2)o1 (configuration not stated) | -22 | . | -6 | -8 | -6 | -3
COCC1OC(OC2OCC3OC4(OC(C)C(O)(C(C)=O)C5OCOC54)O[C@H]3[C@H]2OC(=O)C(C)C)[C@@H](OC)[C@@H](O)C1O[C@@H]1O[C@H](C)[C@H](OC)[C@H](OC2O[C@H](C)C3OC4(C[C@@H](O)C(O[C@H]5C[C@@H](O)C(OC(=O)c6c(C)c(Cl)c(O)c(Cl)c6OC)[C@@H](C)O5)[C@@H](C)O4)O[C@@]3(C)[C@@H]2O)C1O (some centres not stated) | -8 | -6 | -6 | -3 | -4 | -6
COc1ccc2nc(N(CCCn3ccnc3)C(=O)c3ccc(Cl)s3)sc2c1 | 2 | 42* | -95 | 6 | -29 | 11
Cc1ccc(Nc2nc(C(=O)NCCCN3CCCC3=O)cc3occc23)cc1 | -29 | -37 | -13 | -7 | -1 | -11
CCc1cc(=O)n(CC(=O)NCc2ccc(F)cc2)c(N2CCOCC2)n1 | 12 | 22 | -16 | -1 | 1 | -3
Cc1nc(C2CN(Cc3nc4ccccc4n3C)CCO2)cc(=O)[nH]1 (configuration not stated) | 8 | 8 | 5 | 0 | 31* | 3
CCc1nc(SCC(=O)N2CCCc3ccccc32)c2oc3ccccc3c2n1 | -2 | 40* | 10 | 5 | 6 | 8
O=C(Cn1cnc2ccccc2c1=O)c1c[nH]c2ccccc12 | 0 | 47* | -12 | 0 | 25 | 2
O=C1N(c2ccccc2)C2CS(=O)(=O)CC2N1c1ccc([N+](=O)[O-])cc1 (configuration not stated) | 1 | 30* | -23 | 2 | 0 | 0
O=C(Nc1cc(Cl)cc(Cl)c1)c1csnn1 | 0 | 58* | -4 | 3 | 5 | 7
Cc1cccnc1-n1c(C)c(C)c2c1ncn1nc(-c3ccco3)nc21 | 10 | 40* | -4 | 2 | 25 | -3
Cc1noc(-c2cccn(Cc3cccc(C(F)(F)F)c3)c2=O)n1 | 12 | 13 | 0 | 1 | 24 | 1
Cc1ccc(-n2nnnc2-c2cnc3cc(Cl)ccc3c2N)cc1 | 7 | 15 | 18 | 7 | 44* | 15
COc1ccc(N(CC(=O)Nc2cc(C)ccc2OC)S(=O)(=O)c2c(C)nn(C)c2C)cc1 | 5 | 18 | 6 | 8 | 18 | -1
O=C(Nc1ccc2sccc2c1)c1ccc(F)cc1 | 0 | 49* | 3 | 0 | 5 | 1
CCOC(=O)c1cc(OCC(=O)Nc2ccccc2)c2cc(Cl)ccc2n1 | -2 | 40* | 3 | -1 | 4 | 0
O=C(Nc1nc2c(s1)CCC2)C1CCN(S(=O)(=O)c2ccc3c(c2)CCCC3)CC1 | -11 | 20 | -20 | 4 | 36* | 11
O=C(Nc1ccc(NS(=O)(=O)c2cccc(C(=O)N3CCCc4ccccc43)c2)cc1)c1ccccc1 | 4 | 32* | 8 | 7 | 4 | 11
CCCOc1ccc(C(=O)Nc2ccc(S(=O)(=O)Nc3cc(C)nc(C)n3)cc2)cc1 | 57* | -3 | -3 | 1 | -2 | 0
C\C=C(/C=C(C)/C=C/C=C/C=C(\C)C(=O)[C@@]12O[C@@H]1C(O)(CCO)NC2=O)C(=O)OC (some centres not stated) | -40 | -59 | -19 | -19 | -101 | -8
SMILES | OTUD3 inh | USP17 inh | USP7 block | UCHL1 block | USP8 inh | USP10 block
Cc1noc(C)c1COc1cccc(C(=O)Nc2cccc(Cl)c2)c1 | -3 | 1 | 2 | 6 | 3 | 4
Cc1ccc(NC(=O)CSC2=NC3(CCCCC3)Nc3ccccc32)cc1 | -10 | 23 | -2 | 1 | 38* | 3
CCC(=O)Nc1ccc(S(=O)(=O)N2CCC[C@@H]2C(=O)NCc2csc(C)n2)cc1 | -4 | -5 | 1 | -4 | -9 | 3
CN1CC(=O)N(C2CCNCC2)Cc2c(NC3Cc4ccccc4C3)ncnc21 | 0 | -24 | -5 | -1 | -164 | -4
COc1cccc(-c2cnc([C@@H]3COCCN3C3CCNCC3)[nH]2)c1 | 6 | 4 | 2 | 0 | 10 | 2
Cc1nc(CNC(=O)c2ccc(-c3noc(C4CC4)n3)cc2)no1 | -4 | -11 | 0 | 0 | -3 | 0
CC(OC(=O)c1ccc(NS(=O)(=O)c2ccc3c(c2)OCCO3)cc1)C(=O)Nc1cccc2ccccc12 (configuration not stated) | -14 | -2 | 6 | -2 | 2 | 8
COCCCn1c(C(=O)NCCCn2ccnc2)cc2c(=O)n3ccccc3nc21 | 5 | 13 | 6 | 4 | 18 | 1
O=C1Nc2cc(C(=O)N3CCCC3)ccc2NC1CS(=O)(=O)Cc1ccc(F)cc1Cl (configuration not stated) | -43 | -13 | -16 | -4 | 35* | -4
O=C(Cc1ccccc1)NCC(=O)N1CCC2(CC1)NCCc1[nH]cnc12 | -11 | -11 | -1 | -2 | 18 | -6
COCCCn1c(-c2ccc([N+](=O)[O-])cc2)nc2c(c(=O)c3ccccc3n2C)c1=O | -3 | 10 | 0 | -2 | -55 | 0
Cc1cn2c3c(=O)n(CC(=O)c4ccccc4)c(=O)n(C)c3nc2n1C(C)c1ccccc1 (configuration not stated) | -5 | 9 | 2 | -1 | -33 | 4
Cc1cc(C)c2sc(N(CCN(C)C)C(=O)CS(=O)(=O)c3ccccc3)nc2c1 | 1 | -5 | 2 | 1 | -5 | -2
Cc1nnc(NC(=O)NS(=O)(=O)c2ccccc2C(F)(F)F)s1 | 14 | 6 | 1 | 2 | -22 | 2
Cc1c(C)n(-c2ccccc2)c2ncn(CC(=O)NC(C)c3ccccc3)c(=O)c12 (configuration not stated) | 45* | . | 8 | 6 | 20 | 20
c1ccc(CCN2CCn3c(nc4ccccc43)C2)cc1 | -178 | -156 | -1 | -2 | -96 | -6
COc1ccc(NC(C)=O)cc1CNC(=O)CSc1nc2ccccc2[nH]1 | -3 | 0 | 1 | -4 | -13 | 2
COCC(=O)N1CCC([C@@H]2C[C@H](C(F)(F)F)n3nc(C(C)(C)C)cc3N2)CC1 | 0 | 51* | -14 | 2 | 0 | -2
Cc1cc2cc3c(cc2n2c(=O)n(CCN4CCCC4)nc12)OCO3 | 4 | 47* | 3 | 1 | 8 | 1
COc1cc(/C=C(/C(=O)O)c2ccc(-c3ccccc3)cc2)cc(OC)c1OC | -11 | 38* | -1 | -6 | -6 | 3
COc1ccc(-c2c(NC(=O)c3cccs3)n(C)c3ccccc3c2=O)cc1 | 6 | 15 | 6 | 4 | 18 | 1
